# From PubChem BioAssay
# Only some compounds are listed: those with a hit (about 4.7% of all), similar ones and a draw of the others.
# MPTP inh = inhibitors of mitochondrial permeability transition pore; isolated mouse mitochondria, Ca2+ swelling absorbance, 30 min; inhibition, % at 10 µM; 360,000 compounds, 1.4% hits; AID 602449;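 active = inhibition of 50% or more, scaled per plate between neutral and stimulator controls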;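 note: 0% = DMSO wells given calcium and 100% = 1 mM EGTA wells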
# KLK7 zymogen act = activates the human kallikrein-7 zymogen | P49862 | purified proKLK7, EDANS-DABCYL substrate fluorescence; 100% is mature enzyme control, 0% vehicle | activation, % at 7 µM | 370,000 compounds, 0.9% hits;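 active = activation above the mean of all tested compounds plus 3 SD, computed per campaign excluding outliers beyond control limits, cut at about 13% in these data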
# rCAG binder = binds r(CAG) RNA repeats. r(CAG) RNA repeat, TO-PRO-1 dye displacement fluorescence. inhibition, % at 3 µM. 370,000 compounds, 1.3% hits. AID 651821;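 active = inhibition above the plate cutoff, the mean of all test compounds on that plate plus 3 SD, cut at about 35% in these data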;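 note: 0% = DMSO alone and 100% = 100 µM mitoxantrone as full dye displacement; higher means more dye released from RNA so lower well fluorescence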
# ADAM10 inh = inhibits human ADAM10; recombinant ADAM10, EDANS/DABCYL FRET peptide cleavage, 3 h; inhibition, % at 7 µM; 370,000 compounds, 0.62% hits; AID 720582;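 active = inhibition above a per-campaign cutoff equal to the mean of compounds falling between control-based bounds plus 3 SD, cut at about 20% in these data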;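 note: 0% = DMSO wells while the 100% control is not disclosed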
# ADAM17 inh = ADAM17 inhibition, QFRET primary screen. P78536. recombinant ADAM17, EDANS/DABCYL FRET peptide cleavage. inhibition, % at 6.95 µM. 370,000 compounds, 0.83% hits;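 active = inhibition above the mean of compounds lying between control limits plus 3 SD, set per campaign, cut at about 8.5% in these data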;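 note: 0% = DMSO-only wells as the low control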
# Target sequence (P78536 215-824 limits assumed): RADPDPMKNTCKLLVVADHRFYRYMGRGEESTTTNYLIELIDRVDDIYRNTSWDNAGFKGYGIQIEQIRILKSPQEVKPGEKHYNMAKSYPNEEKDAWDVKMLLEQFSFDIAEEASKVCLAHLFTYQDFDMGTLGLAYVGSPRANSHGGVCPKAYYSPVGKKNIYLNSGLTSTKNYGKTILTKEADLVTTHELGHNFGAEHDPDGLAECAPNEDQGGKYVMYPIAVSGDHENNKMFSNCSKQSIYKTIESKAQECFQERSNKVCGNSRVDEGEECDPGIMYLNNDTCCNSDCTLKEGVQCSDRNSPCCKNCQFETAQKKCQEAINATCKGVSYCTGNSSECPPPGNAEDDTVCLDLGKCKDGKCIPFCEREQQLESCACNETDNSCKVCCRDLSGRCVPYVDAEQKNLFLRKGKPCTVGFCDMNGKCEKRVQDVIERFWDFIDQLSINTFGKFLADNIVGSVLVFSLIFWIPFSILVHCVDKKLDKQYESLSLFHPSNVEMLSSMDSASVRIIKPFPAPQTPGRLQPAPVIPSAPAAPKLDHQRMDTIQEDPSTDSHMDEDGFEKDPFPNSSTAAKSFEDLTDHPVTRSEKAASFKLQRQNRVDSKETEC
# DSG3 Ab inh = human desmoglein-3 autoantibody binding inhibition; 310,000 compounds, 0.48% hits; binding (percent of control), % at 10 µM; DSG3-coupled beads, scFv-anti-DSG3-GFP binding, flow cytometry; hits give low values;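 active = binding more than 3 SD below its plate's average and above zero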;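 note: hits lower antibody fragment binding to DSG3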
# rCAG binder conf = r(CAG) RNA repeat binding, confirmation; inhibition, % at 3 µM; TO-PRO-1 dye displacement fluorescence; shares compounds with rCAG binder; 4,300 compounds, 70% hits;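 active = inhibition above a per-plate cutoff, the mean inhibition of sample wells plus 3 SD, cut at about 35% in these data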;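 note: loss of TO-PRO-1 fluorescence as compound displaces dye from 1x1 AA loop RNA; 0% = DMSO only wells and 100% = 100 µM mitoxantrone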
# dCAG dye counter = counter-screen for rCAG RNA binders: DNA CAG dye complex inhibitors; shares compounds with rCAG binder; d(CAG) DNA oligo TO-PRO-1 dye displacement, fluorescence; inhibition, % at 3 µM; 4,300 compounds, 94% hits; AID 652068;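 active = inhibition above its plate's cutoff, the mean test-well inhibition plus 3 SD, cut at about 4.8% in these data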;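 note: 0% = DNA dye mix with DMSO and 100% = 100 µM mitoxantrone; hits displace the dye from DNA and so lower well fluorescence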
# dCAG dye DR = DNA CAG dye complex inhibition, dose response counter-screen; shares compounds with rCAG binder; DNA CAG/GTC duplex TO-PRO-1 dye displacement fluorescence; IC50, µM; 250 compounds, 20% hits; AID 686960; in the data active = IC50 below about 10 µM
# * marks the source's active call; other numbers are inactive results; i = inactive; nt = no result shown; ! = not confirmed by another sample.
SMILES,MPTP inh,KLK7 zymogen act,rCAG binder,ADAM10 inh,ADAM17 inh,DSG3 Ab inh,rCAG binder conf,dCAG dye counter,others
CC(C)Oc1ccc(/C=C/C(=O)NCC2COc3ccccc3O2)cc1 (centres undefined),10.2,0.6,-7.4,5.3,3.5,110.9,nt,nt,
Nc1ccn([C@@H]2O[C@H](C(=O)N[C@H](Cc3ccccc3)C(=O)NCc3cccc4c3OCO4)[C@@H](O)[C@H]2O)c(=O)n1,nt,-0.8,0.7,-7.7,-3.1,nt,nt,nt,
O=[N+]([O-])c1ccccc1S(=O)(=O)Nc1ccc(-c2ccc(N3CCCC3)nn2)cc1,0.3,-0.5,37.0*,2.4,-4.4,115.1,38.3*,15.9*,
CNC[C@H](O)c1ccc(O)c(O)c1,0.3,9.1,4.6,-16.8,-7.2,105.8,nt,nt,
COc1ccc(-c2coc3cc(O)ccc3c2=O)cc1,1.6,-7.3,3.1,-446.0,-128.0,110.1,nt,nt,
COc1cc(C2c3c([nH]c(=O)[nH]c3=O)Nc3ccc4ccccc4c32)ccc1O (centres undefined),-1.9,0.1,42.8*,-77.9,-29.1,104.4,23.7,8.2*,
CCC(=O)N1CCc2cc(S(=O)(=O)NCCC(=O)N3CC=C(c4ccccc4)CC3)ccc21,48.2,-0.9,13.3,0.9,1.4,104.2,nt,nt,
Cc1ccc(OCC(=O)Nc2nnc(S(=O)(=O)N3CCC(C)CC3)s2)cc1,3.3,-0.3,41.6*,-5.5,-0.3,74.4*,53.1*,22.6*,
COc1ccccc1N(C)S(=O)(=O)c1ccc(Cl)c(C(=O)NNC(=O)c2ccccc2O)c1,0.9,-0.5,25.3,6.2,5.1,110.7,nt,nt,
Cc1cc(C)cc(NC(=S)N(Cc2ccc(Cl)cc2)Cc2ccc(C(=O)O)cc2)c1,2.4,0.0,49.1*,0.7,-5.6,103.0,65.1*,28.9*,
CCOc1ccc(-n2c(SCC(=O)Nc3ccc(S(=O)(=O)Nc4cc(C)nc(C)n4)cc3)nnc2-c2cccc(C)c2)cc1,nt,0.2,47.4*,5.3,3.3,nt,46.7*,16.5*,
NC(=O)c1ncn([C@@H]2O[C@H](CNCc3cc(Cl)ccc3OCc3ccc(Cl)cc3)[C@@H](O)[C@H]2O)n1,1.1,-0.3,1.4,-15.4,-3.1,103.7,nt,nt,
Cc1ccc([N+](=O)[O-])cc1-c1ccc(/C=C(\C#N)c2[nH]nc(N)c2C#N)o1,6.4,-0.5,83.7*,7.5,1.6,86.4*,63.4*,46.9*,
OC(c1ccccc1)(c1nc(-c2cc3ccccc3o2)cs1)C(F)(F)F (centres undefined),0.9,0.3,1.0,16.1,7.8,nt,nt,nt,
COc1cc(NC(=O)c2cc(-c3ccc(C)cc3)on2)cc(OC)c1OC,0.6,0.2,7.8,9.3,-1.7,118.5,nt,nt,
CC(C)(C)C(=O)N1CCN(c2nc3ccccc3o2)CC1,-1.4,-0.1,-4.7,1.5,-2.1,122.8,nt,nt,
COc1cc(/C=C2\SC(=O)NC2=O)ccc1Oc1ccc([N+](=O)[O-])cc1[N+](=O)[O-],26.9,0.3,51.7*,-0.6,1.2,108.8,72.4*,33.0*,dCAG dye DR=i
O=C(NCc1ccccc1)c1ccc2c(=O)[nH]c3c(C(=O)NCC4CCCO4)sc(=S)n3c2c1 (centres undefined),1.1,-0.7,50.4*,-3.7,-5.2,117.2,90.9*,65.7*,
O=C(Nc1cccc(C(=O)O)c1)/C(=C/c1ccccc1)NC(=O)c1cccc(Br)c1,2.2,0.3,19.2,0.6,-3.3,100.9,nt,nt,
NS(=O)(=O)c1ccc(-c2ccc(/C=C3\C(=O)Nc4cc(Cl)ccc43)o2)cc1,2.0,-0.8,46.1*,-80.9,-35.4,84.8,26.4,20.8*,
O=[N+]([O-])c1ccc(-c2nc(Nc3ccc(O)cc3)c3ccccc3n2)cc1,4.4,-0.1,36.6*,-2.3,-2.6,90.5,21.4,10.3*,
COc1ccc(-n2c(COc3ccc(C)cc3)nnc2SCC(=O)Nc2ccc(S(=O)(=O)Nc3cc(C)nc(C)n3)cc2)cc1,nt,0.1,51.0*,4.8,0.2,nt,44.5*,14.3*,
COc1ccc(C=C2SC(=S)NC2=O)cc1,17.9,0.3,4.3,-6.8,3.7,95.5,nt,nt,
COC(=O)c1cc(NS(=O)(=O)c2ccc(N3CCOCC3)c([N+](=O)[O-])c2)cc(C(=O)OC)c1,-0.6,-0.2,51.1*,3.8,2.6,79.3,40.4*,10.7*,
O=C(N/N=C/c1cc([N+](=O)[O-])cc([N+](=O)[O-])c1O)/C(=C\c1cccs1)NC(=O)c1ccccc1,21.9,-0.3,68.4*,9.0,2.1,92.4,84.3*,52.7*,
SMILES,MPTP inh,KLK7 zymogen act,rCAG binder,ADAM10 inh,ADAM17 inh,DSG3 Ab inh,rCAG binder conf,dCAG dye counter,others
Cc1cc(C(F)(F)F)n(-c2nc(C(=O)NNS(=O)(=O)c3ccccc3[N+](=O)[O-])cs2)n1,-0.5,0.6,45.0*,0.5,-2.8,103.0,27.0,8.6*,
O=C(O)CC1(CC(=O)Nc2cc(C(F)(F)F)cc(C(F)(F)F)c2)CCCCC1,36.9,0.1,41.8*,-0.8,-3.8,89.7,24.3,4.8*,
COc1cccc(/C=N/Nc2snc(SC)c2C#N)c1,1.8,-0.3,46.6*,9.9,0.9,110.2,36.1*,15.1*,
CCOC(=O)c1nn(C)c(=S)n(C)c1=O,-2.5,-0.1,0.0,-4.3,-5.7,122.6,nt,nt,
Cc1ccc(C(=O)Nc2ccccc2C(=O)O)cc1S(=O)(=O)Nc1ccc(Br)cc1,20.3,0.1,83.3*,9.7,1.6,nt,85.8*,55.8*,
COc1ccc(OCC(=O)Nc2cccc(C(=O)Nc3ccccc3C(=O)O)c2)cc1,4.2,-0.9,50.8*,6.4,0.0,98.0,62.3*,17.0*,
O=C1C(CO)C(CO)C(CO)C1CO (centres undefined),-2.0,-1.8,0.6,-13.8,-1.8,86.9,nt,nt,
Cc1cc(C)cc(NC(=S)N(Cc2ccc(Br)cc2)Cc2ccc(C(=O)O)cc2)c1,-0.3,-0.2,65.0*,0.6,-0.7,99.0,68.0*,27.4*,
COC(=O)CNC(=O)C1Nc2ccc(OC(F)(F)F)cc2C2C=CCC12 (centres undefined),-1.3,-4.2,38.6*,-17.2,0.5,104.9,1.0,-0.2,
CN(C)S(=O)(=O)c1cccc(C(=O)N2CCN(Cc3ccccc3)CC2)c1,0.6,0.1,-3.6,-2.0,-1.5,nt,nt,nt,
